# Compounds with a hit are over-represented: about 1.4% of the library has one in this group of screens.
# PV pol inh – poliovirus RNA polymerase inhibition | P03300 | poliovirus polymerase elongation, fluorescence polarization; stronger effect = lower value | % elongation, % (compound at 16.7 µg/mL) | 0.66% of 150,000 active | AID 588519; in the data active means % elongation below about 90%
# Mtb MbtI inh – blocks the Mycobacterium tuberculosis siderophore enzyme MbtI. 0.89% of 100,000 active. purified MbtI enzyme, fluorescence intensity read-out. inhibition, % (concentration not given with the values). P9WFX0; in the data active means inhibition mostly above about 56%, no sharp cut-off; inactive means mostly below about 77%
# Mtb MenB inh – Mtb MenB enzyme inhibition; MenB enzyme assay, absorbance read-out; 0.43% of 100,000 active; AID 540299; P9WNP5; inhibition, % (concentration not given with the values); in the data active means inhibition above about 21%, passing the limit was not always enough
# Target sequence (P9WNP5 whole entry, looked up): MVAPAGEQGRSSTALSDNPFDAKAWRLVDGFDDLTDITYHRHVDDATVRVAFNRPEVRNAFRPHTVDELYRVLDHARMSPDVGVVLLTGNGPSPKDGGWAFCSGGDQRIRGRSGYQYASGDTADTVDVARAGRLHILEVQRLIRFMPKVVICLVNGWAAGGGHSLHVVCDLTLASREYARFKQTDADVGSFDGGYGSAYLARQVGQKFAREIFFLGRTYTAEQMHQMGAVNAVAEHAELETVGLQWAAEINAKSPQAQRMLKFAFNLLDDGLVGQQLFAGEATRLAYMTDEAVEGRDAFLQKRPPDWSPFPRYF
# * = called active by the depositor; x = no result shown.
SMILES,PV pol inh,Mtb MbtI inh,Mtb MenB inh
O=C1/C(=C\c2ccc(Br)o2)CC/C1=C/c1ccc(Br)o1,43.0*,41.8,-37.5
O=S(=O)(Nc1nc2ccccc2nc1Nc1ccc2nsnc2c1)c1ccccc1,107.0,-8.6,-23.1
Nn1c(C2CC2)n[nH]c1=S,97.0,20.6,-28.9
COc1cccc2cc(C(=O)Nc3ccccc3-c3nnn(CC(=O)NC(C)(C)C)n3)c(=O)oc12,106.0,x,-2.6
CCOC1(O)C(=O)c2ccccc2C(=O)C1(O)OCC (stereo not drawn),x,78.6,x
COc1ccc(-c2noc(-c3ccc(NC4CCCC4)c([N+](=O)[O-])c3)n2)cc1OC,79.0*,x,x
COc1cccc(Oc2ccc(C(F)(F)F)cc2NC(=O)CSCC(=O)Nc2cc(C)on2)c1,103.0,-4.8,-20.1
COc1ccccc1N1CCN(C(=O)Nc2cn(CC(C)C)c(=O)c3ccccc23)CC1,104.0,x,x
Cc1cc2nc3ccc(=[N+](C)C)cc-3sc2cc1N,2.0*,x,11.7
CCN(c1ccccc1)C1(O)C(=O)c2ccccc2C1=O,98.0,-48.2,-23.6
CCN(CC)CCNc1nc2c(c(=O)n(C)c(=O)n2C)n1Cc1ccc(F)cc1,x,-1.3,x
O=C(O)CCC(=O)N1N=C(c2ccccc2)CC1c1ccc2nccnc2c1 (stereo not drawn),99.0,15.0,49.9*
CN(C)c1cccc(C(=O)N/N=C2\CCSc3ccc(F)cc32)c1,102.0,-6.5,-3.6
O=C(O)c1ccc2nc(-c3cc4cc(F)ccc4oc3=O)[nH]c2c1,111.0,x,x
Cc1ccc(-n2c(C)cc(/C=C3\SC(=O)NC3=O)c2C)cc1,100.0,-27.2,39.3*
COc1ccc(-c2nnc3sc(C(C)N4C(=O)c5ccccc5C4=O)nn23)cc1 (stereo not drawn),102.0,5.3,-11.3
CC1CCCC(NC(=O)COC(=O)c2cncc(Br)c2)C1C (stereo not drawn),101.0,3.2,-26.4
Cc1nnc2n(c1=O)N=C(c1ccccc1)CS2,99.0,-11.8,-11.9
COc1ccc2nc(N=C(N)N)nc(C)c2c1,65.0*,x,4.5
Cn1c(CC(=O)O)c(S(C)(=O)=O)c2ccccc21,101.0,x,-12.6
Cc1cc(C)n2c(CNC(=O)c3ccc(S(=O)(=O)N4CCCCCC4)cc3)nnc2n1,101.0,-5.0,2.1
CC(C)n1c2ccccc2c2n[nH]c(=S)nc21,93.0,39.7,-2.8
Cc1ccc(S(=O)(=O)CC(=O)Nc2sc3c(c2C(N)=O)CCCC3)cc1,110.0,x,x
O=C1NC(c2cccs2)Nc2ccccc21 (stereo not drawn),103.0,108.2,-22.2
OCCn1c(-c2ccc(F)cc2)csc1=Nc1cccc(Cl)c1,101.0,7.3,-1.4
SMILES,PV pol inh,Mtb MbtI inh,Mtb MenB inh
CCC(C(=O)N1CCCC1)n1nc(C)c2sc3ccccc3c2c1=O (stereo not drawn),102.0,7.7,7.2
CN=C1c2c(C)c3cc(OC)ccc3n2CCN1C,104.0,-75.1,7.9
CC/C(O)=C(\C#N)c1nc2ccccc2n1C,103.0,13.1,-54.4
Oc1c(C(c2cccnc2)N2CCCCC2)ccc2cccnc12 (stereo not drawn),111.0,-4.8,-20.6
S=c1[nH]nc(SCc2ccccc2)s1,98.0,87.0*,-12.3
COCCNC(=O)c1cc(-c2cccnc2)nc2ccc(S(=O)(=O)N3CCCCCC3)cc12,102.0,-19.2,1.9
N#CC1=C2SCN(C3CCCCC3)CN2C(=O)CC1c1ccccc1 (stereo not drawn),101.0,72.8*,-12.8
Cc1ccc(C)c(Cn2cccc2C#N)c1,x,-12.1,x
Cc1ccc(S(=O)(=O)N(CCO)Cc2cc3cc(C)c(C)cc3[nH]c2=O)cc1,102.0,31.9,17.4
N#Cc1ccc(-c2cccc(Cl)c2Cl)o1,103.0,20.6,-35.8
COc1ccc2c(c1)Cc1sc(NC(=O)c3ccc(Cl)cc3)nc1-2,88.0*,x,x
N#CC1=C(S)NC(=O)CC1c1ccco1 (stereo not drawn),79.0*,5.5,-39.3
COc1ccc(N2CC(=O)N(/N=C/c3ccc(N(C)C)cc3)C2=S)cc1,103.0,x,-50.0
COCCn1c(C)cc(O)c(C(c2ccccc2)N2CCN(c3ccccc3)CC2)c1=O (stereo not drawn),85.0*,x,x
COCCNC(=S)c1ccc(N(C)C)cc1,101.0,61.6*,-51.9
CCOC(=O)CCN1C(=O)c2ccccc2C1=O,107.0,-1.3,0.9
Cc1ccc(C2=NNC(c3cccs3)S2)cc1 (stereo not drawn),72.0*,x,-3.3
Cc1nc(C)c(/C(O)=C/c2nc3cc(Cl)ccc3oc2=O)o1,102.0,3.1,6.2
CCNC(=S)Nc1ccccc1,101.0,-8.2,-56.7
Oc1cccnc1NC(c1ccc(F)cc1)c1ccc2cccnc2c1O (stereo not drawn),112.0,30.3,-32.0
COC(=O)c1cc2occc2n1Cc1cn2ccccc2n1,99.0,4.0,-28.1
C=CCN1C(=O)/C(=C\c2ccc(OCc3ccccc3C#N)cc2)C(=O)NC1=S,102.0,74.1*,-56.4
